Hits are enriched below; roughly 19% of the tested compounds scored in any of these assays.
TDP1 cell CPT: DT40-hTDP1 cell growth loss with CPT; chicken DT40 Tdp1-/-;hTDP1 cells + 20 nM CPT, ATP luminescence, 48 h; Potency, µM (highest dose often 46.2 µM), inactives show top-dose activity change, negative = growth inhibition, hits mostly inhibitors; actives 12% (n = 420,000); AID 686979; further: potency means the concentration at half of the fitted maximal effect; nearly all actives have a fitted effect of over 55% in size
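Cell growth measured by CellTiter-Glo luminescence after a minimum 48 h, 37 C compound exposure with 20 nM CPT in Tdp1-knockout DT40 cells stably expressing hTDP1, seeded 400/well; qHTS titration format.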
TDP1 cell noCPT: qHTS for Inhibitors of human tyrosyl-DNA phosphodiesterase 1 (TDP1): qHTS in cells in absence of CPT; AID 686978, 2013; actives 15% (n = 420,000); Potency, µM (doses to about 46.2 µM), for the others: top-dose activity change, negative = growth inhibition, actives largely listed as inhibitors; DT40 Tdp1-/- hTDP1 cells, no CPT, ATP luminescence, 48 h; further: potency means the concentration at half of the fitted maximal effect; nearly all actives have a fitted effect of over 55% in size
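Luminescent ATP content (CellTiter-Glo) served as the growth readout. Knockout chicken DT40 cells expressing human TDP1 were exposed to compounds without camptothecin for a minimum 48 hr at 37 °C.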
HT1080 IDH1KD tx: HT-1080 IDH1 knockdown cell toxicity (counter line). HT-1080 IDH1 knockdown viability, ATP luminescence, 48 h. Potency, µM (top dose mostly 46.1 µM), without a hit: at the highest dose activity, negative = toxicity, hits mostly cytotoxic. actives 2% (n = 360,000). AID 686971;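 further: potency means the concentration at half of the fitted maximal effect; 0% = DMSO wells and -100% = cell-free medium wells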
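Viability of IDH1-knockdown HT-1080 fibrosarcoma cells was assessed by CellTiter-Glo after 48 h at 37 °C with titrated compound; concentration-effect curves were classified by fit quality and response size.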
IL1B secr inh: inflammasome signaling inhibition, IL-1 beta readout. activity change, % at 57.5 µM. AID 743279. actives 4.7% (n = 360,000). THP-1 LPS/ATP IL-1B secretion, AlphaLISA, 16 h; active compounds read low; in the data active means activity change below about -50%; inconclusive means mostly about -30% to -49%
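THP-1 cells pretreated 1 hr with compounds (up to 57.5 uM final), then stimulated with LPS (250 ng/mL final) plus ATP (1.25 mM final); secreted IL-1B measured by AlphaLISA after 16 hr, decreased signal indicating inhibition.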
HT1080-NT tox: kills 2HG-producing HT-1080-NT fibrosarcoma cells; HT-1080-NT fibrosarcoma viability, CellTiter-Glo ATP luminescence, 48 h; Potency, µM (highest dose often 46.1 µM), inactives show at the top dose activity, negative = less viability, hits mostly cytotoxic; actives 1.6% (n = 360,000); AID 686970;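 further: NT is the 2HG producing partner of a matched IDH1 knockdown line; potency means the concentration at half of the fitted maximal effect; 0% = DMSO-treated cells and -100% = media-only wells without cells; nearly all actives have a fitted effect of over 55% in size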
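Read-out is CellTiter-Glo luminescence after 10 minutes at room temperature, following 48 hours' compound treatment of HT-1080-NT cells (750 cells/well, RPMI, 5% FBS, 37 degrees C).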
Numbers without * were called inactive; [ ] = another dose, or the depositor's remark. Unless noted, the call rests on the fitted dose curve; in most records, active means well fitted curve in the direction sought with a large enough effect; inconclusive means small, poorly fitted or top-dose-only effect, or another doubt; inactive means no such curve, though single readings can be large; an effect the other way counts as inactive or inconclusive. Unless noted, on the % scale 0 is the no-effect control and ±100 the full control effect.

How did COc1ccccc1N1CCN(C(=O)COc2cccc3ccccc23)CC1 do in these assays?
TDP1 cell CPT: 23µM*; TDP1 cell noCPT: inconclusive; HT1080 IDH1KD tx: 22%; IL1B secr inh: -26; HT1080-NT tox: 2%

What do the screens show for `C[C@@H]1CN([C@H](C)CO)C(=O)CCCn2nncc2CO[C@H]1CN(C)Cc1ccccc1`?
TDP1 cell CPT: 12%; TDP1 cell noCPT: -19%; HT1080 IDH1KD tx: -3%; IL1B secr inh: 12; HT1080-NT tox: 9%

What do the screens show for `Cc1cc(N2CCCC2=O)ccc1S(=O)(=O)NC1CCCCC1`?
TDP1 cell CPT: inconclusive; TDP1 cell noCPT: 21µM*; HT1080 IDH1KD tx: -10%; IL1B secr inh: 30; HT1080-NT tox: 1%

Results for CCCCCCOC(=O)C[N+](C)(C)CCOC1CC2CCC1(C)C2(C)C (stereo not drawn) ?
TDP1 cell CPT: inconclusive; TDP1 cell noCPT: inconclusive; HT1080 IDH1KD tx: 5%; IL1B secr inh: -2; HT1080-NT tox: -3%

How did COc1cccc(NC(=O)CN(C)C(=O)CCC(=O)c2cc(C)sc2C)c1 do in these assays?
TDP1 cell CPT: -26%; TDP1 cell noCPT: -29%; HT1080 IDH1KD tx: -13%; IL1B secr inh: 14; HT1080-NT tox: -9%

Results for COc1c(Cl)cc(Cl)cc1CNCc1ccccc1 ?
TDP1 cell CPT: -27%; TDP1 cell noCPT: inconclusive; HT1080 IDH1KD tx: 29%; IL1B secr inh: 28; HT1080-NT tox: 4%

What do the screens show for `O=C(NNc1nc(-c2ccccc2)c2cc(Br)ccc2n1)c1ccc(S(=O)(=O)N2CCOCC2)cc1`?
TDP1 cell CPT: inconclusive; TDP1 cell noCPT: inconclusive; HT1080 IDH1KD tx: -4%; IL1B secr inh: -51*; HT1080-NT tox: -4%

How did COc1ccc(Cl)cc1NC(=O)CN(C)C(=O)/C=C/c1ccco1 do in these assays?
TDP1 cell CPT: -25%; TDP1 cell noCPT: -20%; HT1080 IDH1KD tx: -9%; IL1B secr inh: 3; HT1080-NT tox: 0%

What do the screens show for `CC(=O)Cn1nnc2sc3c(c2c1=O)CCC(C(C)(C)C)C3` (stereo not drawn)?
TDP1 cell CPT: inconclusive; TDP1 cell noCPT: inconclusive; HT1080 IDH1KD tx: -16%; IL1B secr inh: inconclusive; HT1080-NT tox: -26%

How did O=[N+]([O-])c1ccc(C(O)CN2CCOCC2)cc1 (stereo not drawn) do in these assays?
TDP1 cell CPT: 2%; TDP1 cell noCPT: -2%; HT1080 IDH1KD tx: -2%; IL1B secr inh: 19; HT1080-NT tox: -5%

How did O=C(N/N=C/c1cccc(Cl)c1)C(c1ccncc1)N1CCOCC1 (stereo not drawn) do in these assays?
TDP1 cell CPT: -1%; TDP1 cell noCPT: -12%; HT1080 IDH1KD tx: 1%; IL1B secr inh: 13; HT1080-NT tox: 0%

Results for Cn1ccnc1SCC(=O)NC1CCCCC1 ?
TDP1 cell CPT: 1%; TDP1 cell noCPT: 9%; HT1080 IDH1KD tx: 15%; IL1B secr inh: 43; HT1080-NT tox: 10%

What do the screens show for `COc1cc(/C=C(\C#N)C(=O)Nc2cccc(C(=O)O)c2)ccc1OCc1ccc(C)cc1`?
TDP1 cell CPT: -9%; TDP1 cell noCPT: -22%; HT1080 IDH1KD tx: 18%; IL1B secr inh: -14; HT1080-NT tox: 17%

What do the screens show for `Nc1ccccc1Sc1nc2ccccc2[nH]1`?
TDP1 cell CPT: 13µM*; TDP1 cell noCPT: 15µM*; HT1080 IDH1KD tx: -14%; IL1B secr inh: 27; HT1080-NT tox: -16%

What do the screens show for `COc1ccc(-c2csc(C(C)(O)c3ccc(F)c(F)c3)n2)cc1` (stereo not drawn)?
TDP1 cell CPT: inconclusive; TDP1 cell noCPT: inconclusive; HT1080 IDH1KD tx: inconclusive; IL1B secr inh: 22; HT1080-NT tox: inconclusive

Results for CC1=C(C(=O)OCc2ccccc2)C(c2ccccc2[N+](=O)[O-])NC(=O)N1C (stereo not drawn) ?
TDP1 cell CPT: inconclusive; TDP1 cell noCPT: 23µM*; HT1080 IDH1KD tx: 3%; IL1B secr inh: 24; HT1080-NT tox: 6%

Results for CCCC(=O)NC1CC(=O)N(c2ccc3c(c2)OCCO3)C1 (stereo not drawn) ?
TDP1 cell CPT: -1%; TDP1 cell noCPT: -25%

What do the screens show for `CCCCC(=O)N(C)c1c(C)nc2ccc(C(=O)N(CC)CCN(C)C)cn12`?
TDP1 cell CPT: 3%; TDP1 cell noCPT: 5%; HT1080 IDH1KD tx: 17%; IL1B secr inh: 2; HT1080-NT tox: 22%

Results for CCN1C(=O)[C@H]2[C@@H](c3ccc(-c4ccc(F)cc4)c(OC)c3)N[C@@](Cc3ccccc3)(C(=O)OC)[C@H]2C1=O ?
TDP1 cell CPT: -18%; TDP1 cell noCPT: -7%; HT1080 IDH1KD tx: 5%; IL1B secr inh: -62*; HT1080-NT tox: 3%

Results for Cc1cccc2sc(N(CCCN3CCOCC3)C(=O)CS(=O)(=O)c3ccc(F)cc3)nc12 ?
TDP1 cell CPT: 1%; TDP1 cell noCPT: -23%; HT1080 IDH1KD tx: 2%; IL1B secr inh: -12; HT1080-NT tox: -1%

Results for CS(=O)(=O)N(CC(=O)Nc1ccccc1Br)Cc1ccccc1 ?
TDP1 cell CPT: 6%; TDP1 cell noCPT: 0%; HT1080 IDH1KD tx: -4%; IL1B secr inh: 8; HT1080-NT tox: 4%

What do the screens show for `COc1ccc(/C=C/C(=O)OCC(=O)NCc2ccccc2)cc1OC`?
TDP1 cell CPT: 21µM*; TDP1 cell noCPT: 16µM*; HT1080 IDH1KD tx: inconclusive; IL1B secr inh: 0; HT1080-NT tox: -2%[9.24 µM]

Results for C=CCn1c(C)cc(C(=O)COc2ncnc3sccc23)c1C ?
TDP1 cell CPT: inconclusive; TDP1 cell noCPT: 16µM*; HT1080 IDH1KD tx: inconclusive; IL1B secr inh: -10; HT1080-NT tox: -22%

What do the screens show for `COc1ccccc1CNC(=O)C1CCCN(c2nc3ccccc3n3cccc23)C1` (stereo not drawn)?
TDP1 cell CPT: inconclusive; TDP1 cell noCPT: 13µM*

What do the screens show for `O=C(NCc1ccccc1)C(=O)NCC(c1cccnc1)N1CCN(c2ccccc2)CC1` (stereo not drawn)?
TDP1 cell CPT: 16µM*; TDP1 cell noCPT: 13µM*

Results for Cc1oc(-c2ccccc2Cl)nc1CSc1nc2c(c(=O)[nH]1)CCCC2 ?
TDP1 cell CPT: 13µM*; TDP1 cell noCPT: 18µM*; HT1080 IDH1KD tx: -1%; IL1B secr inh: -8; HT1080-NT tox: 6%

What do the screens show for `O=C(NCc1cc([N+](=O)[O-])ccc1O)c1cccc(NS(=O)(=O)c2ccccc2)c1`?
TDP1 cell CPT: -4%; TDP1 cell noCPT: 0%; HT1080 IDH1KD tx: 2%; IL1B secr inh: 0; HT1080-NT tox: 2%

How did O=C1C[C@H]2[C@H](CO)[C@@H](OC(=O)c3ccc(-c4ccccc4)cc3)C[C@H]2O1 do in these assays?
TDP1 cell CPT: inconclusive; TDP1 cell noCPT: 16µM*; HT1080 IDH1KD tx: -1%; IL1B secr inh: inconclusive; HT1080-NT tox: -2%
